Screens deposited in PubChem BioAssay by The Scripps Research Institute Molecular Screening Center.
A selection: hits, their analogues and other compounds. The true share with any hit is near 3.5%.
TEAD-YAP block = TEAD-YAP interaction inhibition, primary screen, TEAD-YAP interaction inhibitor project, luminescence, HEK-TIYL cells; TEAD-Gal4/YAP UAS-luciferase luminescence; inhibition, % at 9.12 µM; hit rate 1.4% among 640,000; AID 1259422, 2018; in the data active = inhibition above about 32%;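 also: 0% = median of test compound wells and 100% = reference inhibitor wells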
GPR151 activ = activators of human GPR151, primary screen, cell-based, PathHunter beta-arrestin, luminescence | G-protein coupled receptor 151 (Homo sapiens), Q8TDV0 | PathHunter beta-arrestin GPR151 cells | activation, % at 11.2 µM | hit rate 1% among 650,000 | AID 1508602, 2020; in the data active = activation above about 4.9%;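 also: 0% = median of compound wells and 100% = cells with positive control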
FBW7 act = FBW7 E3 ligase activators, primary screen, biochemical, AlphaScreen, human; AlphaScreen FBW7–phospho-cyclin E peptide binding, activator screen; hit rate 0.13% among 650,000; AID 1259310, 2017; normalized activity (activation), % at 26.1 µM; F-box/WD repeat-containing protein 7 (Homo sapiens), Q969H0; in the data active = normalized activity above about 1.9%;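 also: purified mutant Fbw7 with reduced substrate affinity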
MITF primary = MITF inhibitors, primary screen, biochemical, AlphaScreen, human; Microphthalmia-associated transcription factor (Homo sapiens), O75030; hit rate 0.91% among 650,000; inhibition, % at 2.6 µM; AlphaScreen MITF homodimerization, bead proximity signal; in the data active = inhibition above about 50%;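 also: 0% = vehicle wells with protein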
Starred values were filed as active, the others as inactive.

CC(C)(C)c1ccccc1OCC(=O)Nc1nccs1 was read as TEAD-YAP block 5, GPR151 activ -1, FBW7 act 0 and MITF primary -13.
`O=C(/C=C/c1ccc2c(c1)OCO2)Nc1ccc(Cl)cc1F` gave TEAD-YAP block -62, GPR151 activ -2, FBW7 act 0 and MITF primary 12.
For Cc1cc2c(c(=O)n1Cc1ccc3c(c1)OCO3)C(c1ccc(O)cc1)C(C#N)=C(N)O2 (stereo unspecified) the results were TEAD-YAP block 16, GPR151 activ 0, FBW7 act 0 and MITF primary 11.
`O=C(N=C1c2ccccc2CN1c1ccccc1)c1ccncc1` gave TEAD-YAP block -24, GPR151 activ -2, FBW7 act 0 and MITF primary 22.
Screening O=C1CCC(=O)N1c1ccc(NCC2CCCO2)c([N+](=O)[O-])c1 (stereo unspecified) returned TEAD-YAP block -2, GPR151 activ 2, FBW7 act 1 and MITF primary 20.
For CC(=O)c1cccc(-c2nc(NCCc3ccc(O)cc3)c3ncn(C(C)C)c3n2)c1 the results were TEAD-YAP block 63*, GPR151 activ -1, FBW7 act 0 and MITF primary -8.
For Cc1ccc(/C=C2/SC(=S)N(CN3CCOCC3)C2=O)o1 the results were TEAD-YAP block 1, GPR151 activ -1, FBW7 act 0 and MITF primary 78*.
Screening COc1cc(NC(=O)c2cn(-c3ccc(F)cc3F)c(=O)c3ccccc23)cc(OC)c1OC returned TEAD-YAP block -5, GPR151 activ 2, FBW7 act 0 and MITF primary 0.
Cc1cc(=O)oc2c1ccc1oc(C(=O)c3ccc(Cl)cc3)c(-c3ccccc3)c12 was read as TEAD-YAP block 63*, GPR151 activ 0, FBW7 act 0 and MITF primary -1.
Screening Cc1cccc(OCC(=O)Nc2ccc(S(N)(=O)=O)cc2)c1 returned TEAD-YAP block 1, GPR151 activ -1, FBW7 act 0 and MITF primary -4.
`CCN(CC)CCCNc1nc2cc(OC)c(OC)cc2c2nc(-c3ccccc3)nn12` gave TEAD-YAP block 32*, GPR151 activ 1, FBW7 act 0 and MITF primary 17.
`CCOC(=O)c1cccc(NC(=O)CCn2c(=O)c3cccn3c3ccccc32)c1` gave TEAD-YAP block 2, GPR151 activ 1, FBW7 act 0 and MITF primary 2.
Screening C=CCc1cccc(/C=N/NC(=O)C[n+]2ccccc2)c1O returned TEAD-YAP block 60*, GPR151 activ -1, FBW7 act 0 and MITF primary 29.
`COc1ccc(N2CCN(C(=O)c3sc4nc5ccc(OC)cc5cc4c3N)CC2)cc1` gave TEAD-YAP block -3, GPR151 activ 0, FBW7 act 0 and MITF primary 70*.
`COc1ccccc1NC(=O)C1=C(C)NC2=C(C(=O)CC(C)(C)C2)C1c1cccc(O)c1` (stereo unspecified) gave TEAD-YAP block 1, GPR151 activ -1, FBW7 act 2.4* and MITF primary 11.
Screening COc1ccccc1-n1c(CNC(=O)c2c(F)cccc2Cl)n[nH]c1=S returned TEAD-YAP block 3, GPR151 activ 0, FBW7 act 0 and MITF primary -5.
`COc1ccc2ccccc2c1/C=C1/C(=O)NC(=O)N(Cc2ccco2)C1=O` gave TEAD-YAP block 4, GPR151 activ -1, FBW7 act 0 and MITF primary 76*.
For COc1ccc2c(c1)CC(c1nc3ccc(-c4cn[nH]c4)cc3[nH]1)NC2 (stereo unspecified) the results were TEAD-YAP block 25, GPR151 activ 0, FBW7 act 0 and MITF primary 25.
For O=C(COc1nsnc1N1CCOCC1)Nc1nc(-c2ccccc2)cs1 the results were TEAD-YAP block -5, GPR151 activ 0, FBW7 act 0 and MITF primary 13.
CNC(=O)c1ccccc1Nc1cc(NC(=O)Cc2cccs2)ncc1C(F)(F)F was read as TEAD-YAP block 74*, GPR151 activ -1, FBW7 act 0 and MITF primary 8.
For Nc1ccc(OCc2ccc(COc3ccc(N)cc3)cc2)cc1 the results were TEAD-YAP block 21, GPR151 activ 1, FBW7 act 17* and MITF primary -116.
